Assay outcomes (PubChem)
DT40 TDP1 no CPT – qHTS for Inhibitors of human tyrosyl-DNA phosphodiesterase 1 (TDP1): qHTS in cells in absence of CPT. DT40 Tdp1-/- hTDP1 cells, no CPT, ATP luminescence, 48 h. Potency, µM (titrated, usually from 46.2 µM), actives largely listed as inhibitors. actives 15% (n = 420,000); further: nearly all actives have a fitted effect of over 55% in size
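Camptothecin absent (DMSO only). Human TDP1-complemented DT40 knockout cells, 400 cells/well, 37 °C for minimum 48 hr; ATP measured via CellTiter-Glo, 30 min dark incubation, luminescence.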
VP16 counter – counter-screen for ROR gamma inhibitors: Gal4-VP16 reporter; Drosophila S2 Gal4-VP16 UAS-luciferase, luminescence, 20 h; Potency, µM (series often up to 53.6 µM), hits mostly inhibitors; actives 3.5% (n = 310,000); AID 2546;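 further: Gal4-VP16 expression switched on by copper sulfate through the metallothionein promoter; nearly all actives have a fitted effect of over 50% in size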
ELG1 DNA repair – inhibitors of ELG1-dependent DNA repair in HEK293T cells | HEK293T ELG1-luciferase reporter, luminescence, 16 h; DNA damage induced by 5-fluorouridine | Potency, µM (top dose mostly 46.1 µM), most hits filed as inhibitors | actives 2.3% (n = 330,000) | AID 504467; further: nearly all actives have a fitted effect of over 55% in size
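HEK293T cells expressing luciferase-tagged ELG1 (2,000/well) received 5-Fluorouridine plus compound or DMSO for 16 hr at 37 °C. Luciferase was read by ONE-Glo luminescence after 30 min at room temperature.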
TDP1 cell CPT – growth inhibition of DT40 Tdp1-/-;hTDP1 cells with camptothecin (screen for TDP1 inhibitors) | chicken DT40 Tdp1-/-;hTDP1 cells + 20 nM CPT, ATP luminescence, 48 h | Potency, µM (doses to about 46.2 µM), actives largely listed as inhibitors | actives 12% (n = 420,000); further: nearly all actives have a fitted effect of over 55% in size
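Cell growth measured by CellTiter-Glo luminescence after a minimum 48 h, 37 C compound exposure with 20 nM CPT in Tdp1-knockout DT40 cells stably expressing hTDP1, seeded 400/well; qHTS titration format.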
RORg inh – ROR gamma (mouse) transcription inhibition; Potency, µM (top dose mostly 53.6 µM), hits mostly inhibitors; Drosophila S2 Gal4-RORgamma UAS-luciferase reporter, 20 h; P51450; AID 2551; actives 5.4% (n = 310,000); further: nearly all actives have a fitted effect of over 60% in size
Target sequence (P51450 whole entry, looked up, the tested form may be a part): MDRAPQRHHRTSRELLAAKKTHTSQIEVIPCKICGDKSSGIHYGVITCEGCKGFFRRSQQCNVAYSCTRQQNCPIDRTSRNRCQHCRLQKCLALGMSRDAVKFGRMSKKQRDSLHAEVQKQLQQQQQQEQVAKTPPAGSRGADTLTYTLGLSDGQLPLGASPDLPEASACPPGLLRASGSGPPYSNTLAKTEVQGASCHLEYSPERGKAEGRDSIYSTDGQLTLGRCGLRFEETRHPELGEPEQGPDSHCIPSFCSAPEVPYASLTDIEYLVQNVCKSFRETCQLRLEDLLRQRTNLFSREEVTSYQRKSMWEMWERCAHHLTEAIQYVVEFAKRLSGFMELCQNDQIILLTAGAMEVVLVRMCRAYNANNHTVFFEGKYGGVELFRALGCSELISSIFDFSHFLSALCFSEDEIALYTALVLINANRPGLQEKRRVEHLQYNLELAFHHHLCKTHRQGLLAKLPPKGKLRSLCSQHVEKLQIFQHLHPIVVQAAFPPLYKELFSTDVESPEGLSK
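Drosophila S2 cells stably expressing Gal4-DBD/mouse RORγ fusion under metallothionein promoter plus UAS-luciferase; compound 1 h, then 700 uM CuSO4 induction for 20 h at ambient temperature; inhibition read as reduced luminescence.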
IL-1B inflam inh – inhibitors of inflammasome signaling (IL-1 beta secretion). THP-1 LPS/ATP IL-1B secretion, AlphaLISA, 16 h; hits give low values. AID 743279. actives 4.7% (n = 360,000). activity change, % at 57.5 µM; in the data active means activity change below about -50%; inconclusive means mostly about -30% to -49%
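Secreted IL-1B measured by AlphaLISA bead assay after 16 h compound exposure of THP-1 cells; compounds (final up to 57.5 uM) added 1 h before LPS (250 ng/mL) and ATP (1.25 mM) stimulation; lower signal means less secretion.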
Numbers stand for hits; . = inactive; ? = inconclusive; / = no result shown; [ ] = dose if it differs, or a comment. Shown are actives, neighbours in structure and some others; about 21% of the full set was active somewhere. Unless noted, the call rests on the fitted dose curve; in most records, active means well fitted curve in the direction sought with a large enough effect; inconclusive means small, poorly fitted or top-dose-only effect, or another doubt; inactive means no such curve, though single readings can be large; an effect the other way counts as inactive or inconclusive.

SMILES	DT40 TDP1 no CPT	VP16 counter	ELG1 DNA repair	TDP1 cell CPT	RORg inh	IL-1B inflam inh
COCCNC(=O)c1cnn2c1NC(c1ccco1)CC2C(F)(F)F (stereo not given)	.	.	.	.	.	.
Cc1cc(C(=O)N/N=C/c2ccc[nH]2)no1	18µM	11µM	?	?	10µM	.
O=C(NCC(c1ccco1)N1CCN(c2ccccc2F)CC1)c1ccco1 (stereo not given)	?	/	.	.	/	.
Cc1cc(OC(C)C(=O)NCc2cccnc2)c2c(C)cc(=O)oc2c1 (stereo not given)	.	.	?	?	.	.
COCCn1c(C)cc(/C=C2\NC(=S)N(C)C2=O)c1C	?	?	.	.	?	.
COc1ccc2oc(=O)c(-c3nc(C)cs3)cc2c1	.	.	?	.	.	.
C=CCOc1ccc2nnc(C)n2n1	.	.	.	.	.	?
Cc1occc1-c1nnc(SCC(=O)Nc2ccccc2)n1C	.	.	.	.	.	.
c1ccc(-c2nc3ccccc3nc2-c2ccccn2)nc1	.	.	.	.	.	.
CCCn1c(=O)c(C(=O)NCCc2ccccc2)c(O)c2ccccc21	?	?	.	13µM	.	.
O=S(=O)(c1ccc(Cl)cc1)N1CCN(Cc2ccncc2)CC1	?	.	.	?	.	.
NC[C@@H]1O[C@H](c2ccccc2)Cc2c1ccc(O)c2O	9.44µM	25.1µM	/	6.68µM	28.2µM	/
COc1ccc(-c2nnn(CC(=O)N(CC(=O)NCCC(C)C)Cc3cccs3)n2)cc1OC	?	.	.	?	.	.
Cc1cc(=O)[nH]c(=S)n1-c1ccccc1	.	.	?	.	.	.
CCOC(=O)c1sc(NC(=O)c2c(-c3ccccc3)c(-c3ccccc3)nn(C)c2=O)nc1C	16.4µM	/	/	?	/	/
Cc1cc(C(=O)N/N=C/c2c(C)nn(-c3ccccc3)c2C)n[nH]1	.	.	?	.	.	.
CC1(C)Cc2c(sc(NC(=O)C(=O)NCCCN3CCOCC3)c2C#N)CO1	.	.	.	.	.	.
Cc1nc(C)c(C(=O)NCCC(c2ccccc2)c2ccccc2)o1	12µM	.	5.8µM	?	?	.
CCCCN(C=O)c1c(CC)nc2c(OCCOc3ccc(F)cc3)cccn12	16.4µM	/	/	?	/	.
COc1cccc(C2CC3(CC(C)(C)NC(=S)N3)Oc3cc(O)ccc32)c1 (stereo not given)	9.2µM	.	?	12µM	.	.
CCOC(=O)c1c(NC(=S)NC(=O)c2ccc(Cn3cc(Cl)cn3)o2)sc2c1CCCCC2	?	.	.	?	?	.
CC(=O)Nc1ccc(Oc2nc(-c3ccccn3)nc3ccccc23)cc1	?	?	?	?	.	-94
COc1cccc(OCC(O)CN2CCN(CCN3C(=O)c4cccc5cccc(c45)C3=O)CC2)c1 (stereo not given)	18µM	.	?	?	.	-81
Cc1cccc(/N=C/c2c(O)c3ccccc3oc2=O)n1	.	.	.	.	.	.
Cc1ccc(OC(C)c2nnc(N)s2)cc1Cl (stereo not given)	?	.	.	20.6µM	.	.
SMILES	DT40 TDP1 no CPT	VP16 counter	ELG1 DNA repair	TDP1 cell CPT	RORg inh	IL-1B inflam inh
CCOC(=O)C1CCCN(C(=O)c2cccnc2Oc2ccccc2)CC1 (stereo not given)	.	/	/	.	/	.
Oc1ccc(C[C@@H](CN2CCC[C@@H]2CN2C(=S)NC[C@@H]2Cc2ccccc2)N2C[C@H](Cc3ccccc3)N(CCc3ccccc3)C2=S)cc1	18µM	/	/	16µM	/	.
Cc1ccc(-n2ncc3c(N4CCN(c5ccccc5)CC4)ncnc32)c(C)c1	4.6µM	.	?	5.8µM	.	-69
O=C(NCCCN1CCN(c2ccc(F)cc2)CC1)NC12CC3CC(CC(C3)C1)C2	21µM	.	.	16µM	.	?
CC(=O)CCc1oc2ccc([N+](=O)[O-])cc2c1-c1ccc(C)o1	.	.	?	.	.	.
O=C(NC1CCCC1)C1C(c2ccccc2)=Nc2ccccc2N1C(=O)c1ccc(C(F)(F)F)cc1 (stereo not given)	.	/	/	.	/	.
O=C(N/N=C\c1cc2c(cc1Cl)OCO2)c1cccs1	?	?	?	?	.	.
COc1ccccc1-c1ccnc(-n2ncc(C(=O)N[C@H]3CCCCNC3=O)c2C2CC2)n1	20.6µM	/	/	?	/	/
O=C(Nc1nnc(C23CC4CC(CC(C4)C2)C3)s1)c1ccc(N2C(=O)CCC2=O)cc1	26µM	.	?	?	.	.
O=C(CC(Nc1ccccc1)c1ccc(F)cc1)c1ccccc1 (stereo not given)	?	.	?	?	.	.
Cc1cccc2cc3ccccc3nc12	?	/	/	?	/	.
CN(C)c1ncnc2ccc(-c3ccoc3)cc12	?	.	/	18.4µM	.	/
COc1ccc(-c2cc(OC(=O)c3ccccc3Cl)c3c(C)oc(C)c3c(=O)c2)cc1OC	?	/	/	23µM	/	/
CCOC(=O)c1scc(-c2ccccc2)c1S(=O)(=O)N1CCN(c2ccccc2OC)CC1	13µM	/	/	8.2µM	/	/
CCOc1ccc(NC(=O)c2cc(Cl)nc3ccccc23)cc1	15µM	.	.	?	.	.
COc1cccc(N2CCN(C(=O)c3ccc(CS(=O)c4ccccc4C)o3)CC2)c1 (stereo not given)	0.581µM	.	.	0.517µM	.	.
C=C(C)Cn1cnc2cc(C)c(C)cc21	.	.	.	.	11.2µM	.
CCOc1ccc(-c2cc(C(=O)Nc3cccc(C(F)(F)F)c3)[nH]n2)c(C)c1	?	/	/	?	/	.
CC(=O)/C(=N/Nc1ccccc1)Sc1nnc(CCc2ccccc2)n1-c1ccccc1	18µM	.	.	12µM	.	-76
O=S(=O)(Nc1ccc(-c2nnc(SCc3ccc(Cl)cc3)o2)cc1)c1ccccc1	?	.	.	?	.	-79
O=C(Nc1nnc(COc2ccccc2F)s1)Nc1ccccc1F	20.6µM	.	.	?	.	.
